Experimental data reported in ChEMBL document CHEMBL2218924, “A broad activity screen in support of a chemogenomic map for kinase signalling research and drug discovery” (Biochem J, 2013).

Key:
[1] = target: T1, MAP kinase-activated protein kinase 5 (Homo sapiens) (UniProt Q8IW41); details: at 1 µM
T1 sequence (whole entry): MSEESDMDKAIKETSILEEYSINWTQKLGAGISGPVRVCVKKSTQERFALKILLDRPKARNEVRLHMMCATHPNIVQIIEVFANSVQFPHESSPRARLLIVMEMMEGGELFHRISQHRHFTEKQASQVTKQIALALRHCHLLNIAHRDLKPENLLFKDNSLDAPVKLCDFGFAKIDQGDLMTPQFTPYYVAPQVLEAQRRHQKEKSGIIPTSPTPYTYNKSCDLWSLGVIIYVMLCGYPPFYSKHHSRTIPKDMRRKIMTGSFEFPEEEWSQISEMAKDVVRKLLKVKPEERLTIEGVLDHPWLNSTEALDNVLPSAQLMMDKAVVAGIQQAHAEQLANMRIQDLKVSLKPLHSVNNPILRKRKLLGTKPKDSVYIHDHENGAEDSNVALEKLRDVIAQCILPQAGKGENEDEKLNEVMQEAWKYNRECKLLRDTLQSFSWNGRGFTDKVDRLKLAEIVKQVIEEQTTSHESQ

[2] = target: T1, MAP kinase-activated protein kinase 5 (Homo sapiens); details: at 10 µM
[3] = target: T2, Serine/threonine-protein kinase D2 (Homo sapiens) (UniProt Q9BZL6); details: at 1 µM
T2 sequence (whole entry): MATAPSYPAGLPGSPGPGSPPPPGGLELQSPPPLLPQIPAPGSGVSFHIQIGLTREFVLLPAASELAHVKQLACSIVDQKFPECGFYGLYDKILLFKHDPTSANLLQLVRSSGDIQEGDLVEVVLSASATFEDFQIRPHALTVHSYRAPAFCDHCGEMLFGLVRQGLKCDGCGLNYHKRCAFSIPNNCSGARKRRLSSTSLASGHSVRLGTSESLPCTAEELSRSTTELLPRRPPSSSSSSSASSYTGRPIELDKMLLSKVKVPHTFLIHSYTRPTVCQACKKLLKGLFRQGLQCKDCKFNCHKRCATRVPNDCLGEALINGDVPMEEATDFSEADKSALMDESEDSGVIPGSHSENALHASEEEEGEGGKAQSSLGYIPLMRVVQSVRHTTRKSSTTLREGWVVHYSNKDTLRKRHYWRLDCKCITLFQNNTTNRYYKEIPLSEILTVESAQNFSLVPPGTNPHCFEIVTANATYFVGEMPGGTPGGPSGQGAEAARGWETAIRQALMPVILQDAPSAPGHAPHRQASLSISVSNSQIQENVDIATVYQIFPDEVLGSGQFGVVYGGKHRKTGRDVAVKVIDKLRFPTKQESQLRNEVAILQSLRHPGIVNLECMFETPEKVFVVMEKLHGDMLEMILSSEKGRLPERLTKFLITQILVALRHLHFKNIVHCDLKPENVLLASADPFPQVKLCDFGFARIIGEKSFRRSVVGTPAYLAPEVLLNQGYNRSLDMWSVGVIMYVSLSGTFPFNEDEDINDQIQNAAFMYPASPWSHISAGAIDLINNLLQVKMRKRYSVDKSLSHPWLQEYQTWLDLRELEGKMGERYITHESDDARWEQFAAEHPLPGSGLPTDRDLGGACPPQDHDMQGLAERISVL

[4] = target: T2, Serine/threonine-protein kinase D2 (Homo sapiens); details: at 10 µM
[5] = target: T3, cGMP-dependent protein kinase 1 (Homo sapiens) (UniProt Q13976); details: at 1 µM
T3 sequence (whole entry): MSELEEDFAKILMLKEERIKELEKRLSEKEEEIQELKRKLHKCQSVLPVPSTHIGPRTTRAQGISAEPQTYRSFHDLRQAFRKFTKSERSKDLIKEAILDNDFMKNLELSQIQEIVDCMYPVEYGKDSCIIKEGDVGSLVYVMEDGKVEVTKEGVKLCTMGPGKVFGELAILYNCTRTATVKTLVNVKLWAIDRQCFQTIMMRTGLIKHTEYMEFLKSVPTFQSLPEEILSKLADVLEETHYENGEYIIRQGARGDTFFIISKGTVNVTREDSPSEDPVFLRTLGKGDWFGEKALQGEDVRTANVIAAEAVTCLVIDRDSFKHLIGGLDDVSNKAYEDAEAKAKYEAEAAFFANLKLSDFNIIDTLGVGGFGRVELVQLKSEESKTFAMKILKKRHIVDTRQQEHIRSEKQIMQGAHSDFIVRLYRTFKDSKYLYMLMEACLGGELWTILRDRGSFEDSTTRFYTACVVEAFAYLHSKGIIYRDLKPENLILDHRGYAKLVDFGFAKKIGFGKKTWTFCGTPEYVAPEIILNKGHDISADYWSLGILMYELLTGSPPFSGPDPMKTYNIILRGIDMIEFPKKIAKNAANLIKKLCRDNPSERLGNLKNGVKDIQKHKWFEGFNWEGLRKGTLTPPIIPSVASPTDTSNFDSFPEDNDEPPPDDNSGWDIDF

[6] = target: T3, cGMP-dependent protein kinase 1 (Homo sapiens); details: at 10 µM
[7] = target: T3, cGMP-dependent protein kinase 1 (Homo sapiens); details: at 1 µM; remark: listed apart in the source
[8] = target: T3, cGMP-dependent protein kinase 1 (Homo sapiens); details: at 10 µM; remark: listed apart in the source
[9] = target: Serine/threonine-protein kinase N2 (Homo sapiens) (UniProt Q16513); details: at 1 µM
[10] = target: Serine/threonine-protein kinase N2 (Homo sapiens) (UniProt Q16513); details: at 10 µM

Sequence of Serine/threonine-protein kinase N2 (Homo sapiens) (Q16513 whole entry, looked up): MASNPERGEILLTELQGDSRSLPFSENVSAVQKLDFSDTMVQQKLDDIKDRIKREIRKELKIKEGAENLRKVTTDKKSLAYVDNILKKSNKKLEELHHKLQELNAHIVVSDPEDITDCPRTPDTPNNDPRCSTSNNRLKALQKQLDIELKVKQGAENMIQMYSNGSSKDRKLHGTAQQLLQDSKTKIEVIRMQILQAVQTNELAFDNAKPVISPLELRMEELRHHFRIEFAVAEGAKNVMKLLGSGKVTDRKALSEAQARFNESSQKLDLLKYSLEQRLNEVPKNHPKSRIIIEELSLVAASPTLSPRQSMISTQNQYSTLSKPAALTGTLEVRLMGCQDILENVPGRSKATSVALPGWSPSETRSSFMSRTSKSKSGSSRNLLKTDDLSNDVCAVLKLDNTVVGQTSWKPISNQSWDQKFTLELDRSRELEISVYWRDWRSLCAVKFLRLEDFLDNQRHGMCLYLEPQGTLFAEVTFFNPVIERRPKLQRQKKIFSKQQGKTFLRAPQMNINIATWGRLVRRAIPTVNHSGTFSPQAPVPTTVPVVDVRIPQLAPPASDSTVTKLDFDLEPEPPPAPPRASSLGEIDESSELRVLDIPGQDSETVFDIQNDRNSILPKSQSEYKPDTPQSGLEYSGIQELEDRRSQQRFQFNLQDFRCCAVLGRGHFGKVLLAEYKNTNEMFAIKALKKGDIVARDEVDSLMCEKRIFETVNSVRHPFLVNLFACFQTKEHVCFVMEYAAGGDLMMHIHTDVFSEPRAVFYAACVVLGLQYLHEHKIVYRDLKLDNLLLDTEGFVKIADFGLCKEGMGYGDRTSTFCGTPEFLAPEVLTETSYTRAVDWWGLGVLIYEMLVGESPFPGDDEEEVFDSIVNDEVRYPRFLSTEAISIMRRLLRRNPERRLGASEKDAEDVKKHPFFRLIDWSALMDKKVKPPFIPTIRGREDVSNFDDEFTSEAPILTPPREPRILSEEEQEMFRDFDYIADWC

Compound | residual activity [1] [%] | residual activity [2] [%] | residual activity [3] [%] | residual activity [4] [%] | residual activity [5] [%] | residual activity [6] [%] | residual activity [7] [%] | residual activity [8] [%] | residual activity [9] [%] | residual activity [10] [%]
CC(C)[C@H](CO)Nc1nc(Nc2cccc(Cl)c2)c2ncn(C(C)C)c2n1 | 102 | 59 |  |  |  |  |  |  |  | 
COC(=O)[C@@]1(O)C[C@H]2O[C@]1(C)n1c3ccccc3c3c4c(c5c6ccccc6n2c5c31)C(=O)NC4 | 19 | 0 | 2 | 0 | 10 | 1 | 9 | 2 | 1 | 1
O=c1[nH]c2ccccc2n1C1CCN(Cc2ccc(-c3nc4cc5[nH]cnc5cc4nc3-c3ccccc3)cc2)CC1 | 75 | 37 | 100 | 108 | 108 | 110 | 86 | 97 | 112 | 115
COc1cc(OC)c(/C=C2\C(=O)Nc3ccccc32)c(OC)c1 |  |  | 108 | 105 | 97 | 108 | 83 | 73 | 99 | 87
CCc1nc(-c2ccc(OC)cc2)[nH]c1-c1ccncc1 |  |  |  |  |  |  |  |  | 102 | 74
O=C1NC(=O)c2c1c1c3ccccc3n3c1c1c2c2ccccc2n1C1CCC3O1 |  |  | 92 | 90 | 84 | 73 | 76 | 74 | 47 | 25
C[S+]([O-])c1ccc(-c2nc(-c3ccc(F)cc3)c(-c3ccncc3)[nH]2)cc1 (stereo not given) | 145 | 104 | 105 | 90 | 101 | 99 | 125 | 107 | 103 | 107
O=[N+]([O-])/C=C/c1ccc2c(c1)OCO2 | 85 | 70 | 105 | 105 | 107 | 106 | 101 | 90 | 102 | 107
